Our source for the INHIBITION values is ChEMBL document CHEMBL4513216, “Probing the Open Global Health Chemical Diversity Library for Multistage-Active Starting Points for Next-Generation Antimalarials” (ACS Infect Dis, 2020).

About 2,100 (3.2%) of roughly 65,000 compounds showed an effect of 50% or more. The median lay at about -52%. For the sample, strong results were picked, then their nearest neighbours and some compounds at random.

The assay concerns Plasmodium falciparum. Description: Screen against P. falciparum Asexual Blood Stage (ABS), at 5uM. It is filed as functional, Dd2. The following applies: tested at 5 uM.
`CN1CC[C@@H]2[C@@H]1CCN2Cc1ccc2c(c1)OCO2`: the INHIBITION came out at 43%.
To `Cc1cnc(-n2cnnc2)c(-c2cccc3c2CCNC3)c1` belongs -35%.
On to `CNc1nc(C2CCN(C(=O)CC3CCCC3)C2)nc2c1CN(C)CC2` (configuration not stated), for which the INHIBITION was -4.57%.
Regarding `CCc1ccccc1OCCN1C[C@@H](NS(C)(=O)=O)[C@H](C(C)C)C1`, the INHIBITION was 45.2%.
As for `COc1c(CNCc2ccc(N(C)C)nc2)c(C(C)C)nn1C`, the INHIBITION was -79%.
Then `COCCNCc1ccc(OCC(=O)NC(C)(C)C)cc1`, with -80.9%; and `COc1ccc(NC2(C(=O)N3CCCn4cncc4C3)CCCC2)cc1`, with 45%; and `CN(CC(=O)Nc1cccnc1)C1CCCN(c2cccnn2)C1` (configuration not stated), with 8.25%.
In the case of `C=C(C)CNC1CCCN(Cc2noc(C3CC3)n2)C1` (configuration not stated), the INHIBITION is listed as 32.4%.
For the compound `CN1CCCN(c2nccc(-c3cncnc3C3CCCCC3)n2)CC1`, the INHIBITION is 61.6%.
Then `C[C@@H](O)[C@H](NC(=O)c1csc2nc(-c3ccccc3F)cn12)C(N)=O`, with -41.1%; and `CS(=O)(=O)NC(=O)c1ccn(-c2ccccc2Cl)n1`, with -38.1%; and `O=C(c1ccsc1)N1C[C@@H]2OCCN(CCN3CCCC3)[C@@H]2C1`, with -116%.
To `COc1ccc(CN2C[C@@H]3CN(CCO)C[C@@H]3C2=O)cc1` belongs 50.3%; to `CC(C)NC(=O)Nc1ccc(-c2nc(C(C)C)no2)cc1`, -60.3%.
Then `CCn1cc2c(n1)CN(Cc1ccc(F)cc1)CC2COCC1CC1` (configuration not stated), with -38.3%; and `CCn1nc(C)c2nc(C(C)C)nc(NCCc3ccc(O)cc3)c21`, with -3.69%; and `COc1cccc(CC2CCCN2CCCO)c1` (configuration not stated), with -8.85%.
For `O=C(N1CCN(CCO)CC1)C1(O)Cc2ccccc2C1`, the INHIBITION was -1.26%.
Then `CCOc1cc(C(=O)N2CCCC2)cc2occc12`, with -69.7%.
Then `Clc1cccnc1N1CCC(C2CCN(Cc3cccnc3)CC2)C1` (configuration not stated), with -49.5%; and `Cn1cc(CN2CCCCC2c2ccc(-c3cccc(Cl)c3)nc2)cn1` (configuration not stated), with 55.3%; and `Cc1nc[nH]c1CN1CCCN(c2nc3ccccc3s2)CC1`, with 54.8%.
Turning to `CCN(CC)Cc1ccc(C(=O)NC2CCc3cc(Cl)ccc32)o1` (configuration not stated), the INHIBITION is given as 56%.
Then `CC(C)Cc1noc(CN(C)c2cc(N(C)C)ncn2)n1`, with 50.4%.
As to `CC(=O)N1N=C(COc2ccc3c(c2)OCO3)OC1c1cccc(Cl)c1` (configuration not stated), the INHIBITION is on record as -125%.
To `CCn1c(CN(C)Cc2cnc(C)s2)nc2c(F)cccc21` belongs -30.4%; to `O=C(CC1CN(Cc2ccccc2)CCO1)NCCN1CCOCC1` (configuration not stated), -108%; to `Cc1cnn(CC(C)NCc2csc(-c3ccco3)n2)c1` (configuration not stated), -84%.
To `Cc1cccc(CN2CCOCC3(CCN(C4CCOCC4)C3)C2)n1` (configuration not stated) belongs 42.5%.
On to `NC(=O)c1c(-c2ccc(Cl)cc2Cl)csc1NC(=O)CCCC(=O)O`, for which the INHIBITION is on record as -162%.
Then `CNC(=O)C1CCN(CC(=O)Nc2cc(C(C)C)no2)CC1`, with -141%.
Then `Cc1cc(C(=O)N2CCN(C)CC2)nn1CC(=O)NCc1cccs1`, with -139%.
Regarding `CCc1ccc(CN2CCCCC2c2n[nH]cc2-c2cc(C)no2)cc1` (configuration not stated), the INHIBITION is listed as 33.5%.
To `Cc1ccc(-n2cccn2)cc1S(=O)(=O)N1C[C@H](C2CC2)[C@@H](N)C1` belongs 41.6%; to `COc1cccc(CNCCc2cc(F)cc3c2OCOC3)c1`, 19.8%.
`Cc1ccc(CN(Cc2ccncc2)C2CCN(C)CC2)s1`: the INHIBITION was 34.9%.
Take `CC(=O)N(Cc1ncc(C)o1)C1CCN(Cc2nccn2C)C1` (configuration not stated): the INHIBITION was -133%.
As to `Cc1c(CN2CC[C@@H](N3CCC(O)CC3)[C@H](O)C2)[nH]c2ccc(F)cc12`, the INHIBITION is reported as -21.9%.
For `CC(c1nc(-c2ccccc2)no1)N1CCc2c(ncn2C2CC2)C1` (configuration not stated), the INHIBITION is reported as -19.5%.
Regarding `Cc1nc(SC2CCN(c3sccc3C#N)C2=O)oc1C` (configuration not stated), the INHIBITION is -137%.
Then `CC1CCCN(Cc2csc(-c3ncccn3)n2)CC1` (configuration not stated), with -29.2%; and `CC(C)c1cc(C(=O)NCCCN(C)C)nc(N2CCCC2)n1`, with 52.7%.
For the compound `CN1CCN(C[C@@H]2OC[C@H]3CN(Cc4cccc(F)c4)CC[C@H]32)CC1`, the INHIBITION is recorded as 19.2%.
Consider `O=S(=O)(NCCc1ccccc1F)N1CCOCC1`, for which the INHIBITION is listed as -122%.
To `CCC(CNC(=O)c1ccccc1Br)N1CCc2ccccc2C1` (configuration not stated) belongs 41.5%; to `C1CC(c2nnc(CN3CCCC3c3noc(C4CC4)n3)o2)C1` (configuration not stated), 53.5%; to `CC1=Nc2c(c(=O)[nH]n2C(C)C)C(c2ccc3nccnc3c2)S1` (configuration not stated), -82.6%.
`CN(C)C(=O)CN1CCCC(c2nccnc2-c2cccc(Cl)c2)C1` (configuration not stated): the INHIBITION is on record as 6.94%.
To `Fc1ccc(CN2CCCC2Cn2cncn2)c2ncccc12` (configuration not stated) belongs 13.9%; to `CNC(=O)C1(c2cnccn2)CCCN1C(=O)c1cccc(C)n1` (configuration not stated), -80.1%.
Take `CCCN1CCc2c(C(=O)N(C)Cc3ccccn3)nn(C)c2C1`: the INHIBITION is on record as -23.7%.
